# Assay outcomes: PubChem BioAssay, several laboratories
# SUMO Mot1 rescue = SUMOylation pathway inhibition by Mot1-301 growth rescue | 1% of 320,000 active | S. cerevisiae Mot1-301 growth rescue, ATP luminescence, 38.5C; percent above DMSO median, 100 means doubled | growth rescue, % at 18.8 µM | AID 2716;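 active = every valid replicate shows activation above 250% relative to neutral control wells; inactive = the rest, any valid replicate at or below 250%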;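 note: OY570 slx delta 5 strain wells were the positive control but not used for scaling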
# NALP3 yeast inh = NALP3 inhibition in yeast. 0.39% of 330,000 active. AID 2825. inhibition, % at 10 µM. Yeast reconstituted NLRP3/ASC/caspase-1, beta-gal luminescence, 24 h;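 active = inhibition of 50% or more; inactive = inhibition below 50%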;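 note: plate controls were induced DMSO wells for no effect and uninduced yeast grown without galactose for full effect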
# NALP1 yeast inh = blocks the NALP1 inflammasome reconstituted in yeast. S. cerevisiae NALP1/ASC/caspase-1 growth, X-gal OD620, 72 h. inhibition, % at 10 µM. 0.61% of 280,000 active. AID 2071; in the data active = inhibition mostly above about 24%, no sharp cut-off; inactive = mostly below about 32%
# PolyA inh = yeast polyadenylation inhibition; S. cerevisiae SKY197-pL101 polyadenylation reporter, beta-gal luminescence; efflux-impaired pdr1/pdr3 knockout yeast; score 100 = 6 SD above DMSO; activity score, % at 12 µM; 0.02% of 300,000 active;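 active = lowest replicate activity score at least 50, where 100 means six control SD above control mean; inconclusive = lowest score under 50 but half or more replicates reach 50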;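 note: yeast exposed to compound for 9 h at 30 °C; higher score means more reporter readthrough which indicates perturbed polyadenylation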
# Mot1 SUMO dose = SUMO pathway inhibitors in yeast Mot1-301 growth. shares compounds with SUMO Mot1 rescue. S. cerevisiae Mot1-301 galactose growth, ATP luminescence, 24 h; -100 = growth of slx-deleted rescue strain. 2,300 tested, under 10 active. growth activity, percent, % at 42 µM;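 active = Signal drops as the depositor expects, and the fitted half-maximal dose is no more than ten times the top valid tested dose; inconclusive = Poor fit, or a flat curve whose signal drops by 30% to 70%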;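 note: more negative values mean stronger growth rescue toward the control strain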
# * marks the source's active call; other numbers are inactive results; ? = inconclusive; . = no result given; + = active, no number. Most compounds without a hit are left out; they make up all but 1.8% or so of the library.
SMILES,SUMO Mot1 rescue,NALP3 yeast inh,NALP1 yeast inh,PolyA inh,Mot1 SUMO dose
CCOC(=O)c1c(/N=C/C2C(=O)CCCC2=O)sc2c1CCCC2,467.1*,12.0,14.9,-8.8,-0.3
COc1ccc(CN(CCN(C)C)c2ccccn2)cc1,-5.5,1.8,18.5,29.4,.
Cc1ccc(-c2csc(NCCc3nc4cc(Cl)c(Cl)cc4n3CCCO)n2)cc1,-5.0,14.1,.,-3.3,.
CCCC1=NN2C(=N)/C(=C\c3cc(C)n(-c4cccc(C)c4)c3C)C(=O)N=C2S1,-10.0,13.8,34.3,0.6,.
CC12CCC(=O)N1C(C(=O)Nc1ccccc1F)CS2 (stereo unspecified),792.6*,23.4,.,8.5,0.5
CN(C)c1ccc(/C=N\Nc2ccccn2)cc1,457.9*,23.4,-3.7,-11.2,-1.0
COc1ccc(OC)c(NC(=S)N2CCN(c3ccccn3)CC2)c1,28.7,8.0,-2.1,20.5,.
Cc1ccccc1OCC(=O)N/N=C/c1cn(C)c2ccccc12,-14.5,24.2,.,-15.2,.
O=C(OCC(=O)N1CCN(c2ccccc2)CC1)c1nc(Cl)ccc1Cl,640.6*,15.4,.,-3.9,0.4
O=C(O)c1ccc(/C=N\Nc2ccccn2)cc1,-18.9,13.9,.,13.8,.
CCN1C(=O)Cc2cc(S(=O)(=O)NCCc3ccccc3)ccc21,-2.0,-5.6,26.0,15.2,.
C=C(C)C(=O)OC1(C(F)(F)F)Oc2cc(C)ccc2NC1=O (stereo unspecified),363.2*,13.1,9.5,-27.0,-1.5
CN(c1cccnc1)c1ncnc2[nH]ncc12,+,-6.9,4.3,1.5,0.4
c1ccc(N2CCN(C3CCSC3)CC2)cc1 (stereo unspecified),817.3*,10.3,0.3,-1.3,0.5
CN(C(=O)CSc1nnc(-c2cccc(F)c2)n1N)C1CCS(=O)(=O)C1 (stereo unspecified),400.9*,-13.2,17.2,2.8,0.5
CN(C(=O)C1CCN(S(=O)(=O)c2ccccc2[N+](=O)[O-])CC1)C1CCCCC1,0.7,1.7,.,.,.
O=C(NCCNc1ccc(Cl)cc1[N+](=O)[O-])c1ccccc1F,473.7*,32.2,12.2,-7.2,0.3
O=C(C1CCN(S(=O)(=O)Cc2ccccc2)CC1)N1CCN(c2ncccn2)CC1,8.8,4.8,9.3,5.7,.
COc1ccc(C(C)(C)C)cc1NC(=O)c1ccc2ncsc2c1,-3.9,42.0,3.3,-17.6,.
O=C(O)C1Nc2c(Cl)cc(Cl)c(Cl)c2C2C=CCC12 (stereo unspecified),-21.8,.,.,-10.7,.
OC(CNCCc1ccccc1)COc1ccc(OCC(O)CNCCc2ccccc2)cc1 (stereo unspecified),-12.3,38.7,6.9,1.1,.
CC(=O)c1cc(Cl)ccc1OC(=O)c1ccco1,6.0,1.2,25.0,2.2,.
COCCN(C(=O)CSc1nnc(-c2ccc(C)cc2)n1N)c1c(N)n(Cc2ccccc2)c(=O)[nH]c1=O,516.1*,-4.5,15.2,-4.6,0.2
CCn1c(COc2ccc3ccccc3c2C)nnc1SCC(=O)Nc1cccc(C(=O)O)c1,-0.6,8.0,21.6,10.6,.
C/C(=N\NC1=NCCN1)c1ccccc1,-17.7,17.2,7.3,24.6,.
SMILES,SUMO Mot1 rescue,NALP3 yeast inh,NALP1 yeast inh,PolyA inh,Mot1 SUMO dose
COc1ccc(-n2c(C)cc(C(=O)CN3C(=O)NC4(CCCc5sccc54)C3=O)c2C)cc1 (stereo unspecified),+,6.7,28.4,2.8,-1.0
CCOC(=O)C1CCN(C(=O)COc2ccc(S(=O)(=O)N3CCOCC3)cc2C)CC1,717.9*,4.9,21.7,14.3,0.4
C/C(=N\NC(=O)c1ccc(Cl)cc1)c1cccnc1,713.6*,12.4,7.6,16.3,0.8
COC(=O)c1sc(NC(=O)c2ccc(Cn3cc(Cl)cn3)o2)c(C#N)c1C,+,5.2,23.3,-25.5,-0.9
O=C(NC(Cc1ccccc1)C(=O)O)/C(=C/c1ccc([N+](=O)[O-])cc1)NC(=O)c1ccccc1Br (stereo unspecified),12.7,5.4,-17.5,-5.4,.
Cc1cc(=O)oc(C)c1C(=O)Nc1ccc(Cl)cn1,421.3*,8.1,-6.2,0.5,-0.3
O=C(Nc1nc2ccccc2s1)C1CC(=O)N(c2ccc(Cl)cc2)C1 (stereo unspecified),228.0,6.9,-14.5,1.0,.
COc1ccc(NC(=O)C2CCCN2S(=O)(=O)c2cccc3cccnc23)cc1OC (stereo unspecified),413.7*,4.9,10.8,-9.4,0.2
CC1=CC2=NC(=O)/C(=C\c3cc(C)n(-c4ccccc4)c3C)C(=N)N2O1,510.6*,-6.7,15.8,-17.6,-0.8
CCc1ccc(NC(=S)N(Cc2cccc(Br)c2)CC2CCC(C(=O)O)CC2)cc1 (stereo unspecified),591.5*,22.5,2.1,-17.0,-0.9
CCOC(=O)C1(CCOc2ccccc2)CCN(Cc2cccc(OC)c2O)CC1,517.0*,16.7,29.2,8.8,-0.4
CCOc1ccccc1Nc1nnc(SCc2nnc(-c3cc(OC)c(OC)c(OC)c3)o2)s1,608.1*,-4.9,6.7,3.7,-0.4
C=CCOc1ccc(/C=C/C(=O)OCC(=O)N2CCN(C(C)=O)CC2)cc1,2.5,14.4,.,.,.
O=C(CNC(=O)c1cc2c(n(-c3ccccc3)c1=O)CCCC2=O)c1ccccc1,-9.6,8.9,12.3,-5.6,.
O=Nc1c(-c2cccc([N+](=O)[O-])c2)nc2ncccn12,556.1*,19.8,9.9,4.0,-0.1
Fc1ccc(CSc2nnc(-c3ccncc3)o2)cc1,-10.3,21.0,9.6,12.0,.
O=C(Cc1ccccc1)NC(=S)Nc1ccc(OC(F)F)cc1,5.2,34.9,-2.3,-4.7,.
COc1ccc(/C=N/Nc2ccccc2)cc1Cn1nc(C)c([N+](=O)[O-])c1C,70.6,13.1,5.3,-6.6,.
Cc1ccc(C)c(Nc2c([N+](=O)[O-])ccc3nonc23)c1,11.0,-59.3,0.3,-15.5,.
Cc1ccc(C(=O)NC(C)C2CCCO2)o1 (stereo unspecified),-4.7,14.3,9.0,8.1,.
CC(C)Oc1ccc(CCC(=O)NNC(=O)c2ccccc2C(=O)O)cc1,460.0*,16.0,-5.0,-5.0,0.5
OC(CN1CCN(c2ccccn2)CC1)Cn1c2ccc(Cl)cc2c2cc(Cl)ccc21 (stereo unspecified),117.0,30.8,-1.7,-9.5,.
O=C(CN1CCc2ccccc21)NN1CC(=O)N(c2ccc(Cl)cc2)CC1=O,483.7*,18.3,-22.8,-10.9,-0.7
O=C(CCc1ccccc1)NNC(=S)Nc1ccc(F)cc1,376.9*,13.8,7.0,9.8,-0.6
CC1(C)CC(O)CC(C)(C)N1CC(O)COCc1ccccc1 (stereo unspecified),287.3,7.3,19.3,-11.6,.
COC(=O)c1ccc(Cn2cc(Cl)cn2)cc1,652.1*,25.5,-5.5,-4.5,1.1
O=C(CNS(=O)(=O)c1ccc(Br)cc1)NCc1cccnc1,10.8,8.4,11.8,3.8,.
COc1cc(/C=N/N=C2/NC(=O)C(c3ccccc3)S2)ccc1O (stereo unspecified),-10.0,-6.7,-1.9,-18.7,.
